Inconclusive results are not listed. Activity calls are given as the source filed them. Unless noted, the call rests on the fitted dose curve; in most records, active means well fitted curve in the direction sought with a large enough effect; inconclusive means small, poorly fitted or top-dose-only effect, or another doubt; inactive means no such curve, though single readings can be large; an effect the other way counts as inactive or inconclusive.

Drawing on PubChem BioAssay (NCATS), this text covers Potency and outcome for 34 compounds.

A short description of experiment [1]: qHTS for differential inhibitors of proliferation of Plasmodium falciparum line 7G8 (AID 1815).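 Further: parasite growth measured after three days of incubation.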 Further: potency means the concentration at half of the fitted maximal effect. The following applies: Plasmodium falciparum 7G8 proliferation inhibition; series mostly up to 28.7 µM.
Experiment [2] is described as follows: qHTS for differential inhibitors of proliferation of Plasmodium falciparum line GB4 (AID 1816).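 Further: parasite growth measured after 72 h incubation.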 Further: potency means the concentration at half of the fitted maximal effect. The conditions noted are these: Potency: Plasmodium falciparum GB4 proliferation inhibition; series mostly up to 28.7 µM. For orientation: qHTS replaces the single test concentration by a dilution series.
A short description of experiment [3]: qHTS for differential inhibitors of proliferation of Plasmodium falciparum line D10 (AID 1877).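 Further: parasites grown with compound for 72 h before DNA staining.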 Further: potency means the concentration at half of the fitted maximal effect. The following applies: series mostly up to 28.7 µM.
A short description of experiment [4]: qHTS for differential inhibitors of proliferation of Plasmodium falciparum line Dd2 (AID 1882). Further: nearly all actives have a fitted effect of over 65% in size. Further: potency means the concentration at half of the fitted maximal effect. The conditions noted are these: Potency: Plasmodium falciparum Dd2 proliferation inhibition; series mostly up to 28.7 µM. In short, it runs like this: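 SYBR Green I DNA fluorescence read-out, ex 485/em 535 nm. Signals were normalized to 0.29 uM artemisinin and DMSO wells, then corrected using vehicle-only plates flanking each stack. Parasite growth ran 72 h in erythrocytes before lysis.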

Experiment [5] in a line: qHTS for differential inhibitors of proliferation of Plasmodium falciparum line HB3 (AID 1886).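 Further: parasites grown with compound for 72 h before SYBR Green readout.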 Further: potency means the concentration at half of the fitted maximal effect. The conditions noted are these: Potency: Plasmodium falciparum HB3 proliferation inhibition; series mostly up to 28.7 µM.
A short description of experiment [6]: qHTS Assay for Modulators of Human Peripheral Myelin Protein 22 (PMP22) Expression/Activity (AID 1967; active means well fitted curve in the direction sought with a large enough effect in the signal ratio; the % refers to the signal ratio). The conditions noted are these: Cell-based PMP22 reporter, dual-color luciferase ratio, 0% = compound-free control cells, mouse Pmp22 promoter in mouse Schwann cells; series mostly up to 115 µM. In a few lines: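 Readout is the corrected green/red luminescence ratio after 24 h compound exposure, normalised to untreated cells (0%). Engineered MSC80 mouse Schwann cells express green luciferase from the mouse Pmp22 promoter and red luciferase from EF-alpha as internal control.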

The target in experiment [7] is Ferritin light chain (Equus caballus) (UniProt P02791). As to the kind of experiment: qHTS Validation Assay for Identification of Novel General Anesthetics (AID 2323). The following applies: horse apoferritin, anesthetic-site fluorescent probe displacement; series mostly up to 76.9 µM. In a few lines:
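Competitive displacement of the profluorescent anesthetic 1-AMA (50% saturated, PBS) from 10 uM apoferritin, 10 min, room temperature. Activity is normalized 380/535 nm fluorescence; concentration-response fitted with a four-parameter Hill equation.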

The nature of experiment [8]: qHTS for differential inhibitors of proliferation of Plasmodium falciparum line 3D7 (AID 1876). Further: potency means the concentration at half of the fitted maximal effect. The following applies: P. falciparum 3D7 proliferation inhibition; series mostly up to 28.7 µM.
The nature of experiment [9]: qHTS for differential inhibitors of proliferation of Plasmodium falciparum line W2 (AID 1883).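 Further: potency means the concentration at half of the fitted maximal effect; parasites grown with compound for 72 h before lysis and staining.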 The following applies: Potency: Plasmodium falciparum W2 proliferation inhibition; series mostly up to 28.7 µM.
Experiment [10] is described as follows: qHTS Assay for Identification of Small Molecule Inducers of Hypoxia Response (AID 2120; active means well fitted curve in the direction sought with a large enough effect in the signal ratio, with a control signal flat, not every such curve was filed as active; the % refers to the signal ratio). The following applies: hypoxia response reporter cells, beta-lactamase ratio readout; series mostly up to 104 µM. In a few lines:
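Induction of beta-lactamase reporter activity was measured in CellSensor HRE-bla ME-180 cells after 17 h compound treatment at 37 degrees C, using CCF4 substrate and the 460nm/530nm emission ratio to derive AC50 values.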

Sequence of Ferritin light chain (Equus caballus) (P02791 2-175 limits assumed): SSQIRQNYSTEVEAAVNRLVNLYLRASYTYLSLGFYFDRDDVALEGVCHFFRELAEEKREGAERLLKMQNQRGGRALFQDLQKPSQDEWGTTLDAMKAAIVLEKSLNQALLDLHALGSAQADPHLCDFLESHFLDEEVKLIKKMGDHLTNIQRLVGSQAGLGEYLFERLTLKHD

Regarding `N=c1c[n+](N2CCOCC2)[n-]o1`, the Potency entry in [1], in experiment [2], in experiment [3], in experiment [4] and in [5] was “inactive” throughout. The result in experiment [6] and in [7] was inactive.
Consider `CC1=C(CC(=O)O)c2cc(F)ccc2/C1=C\c1ccc(S(C)=O)cc1` (stereo not given), for which the Potency result in [1], in experiment [2], in [8], in experiment [3], in [4] and in experiment [5] was “inactive” in each case.
In the case of `CSc1ccc2c(c1)N(CCC1CCCCN1C)c1ccccc1S2` (stereo not given), the Potency in experiment [1] is 4.47 µM (active); in experiment [2], 3.98 µM (active); in experiment [8] it was 8.91 µM (active); in [3] it was 12.6 µM (active); in experiment [4], 12.6 µM (active); in experiment [9], 5.01 µM (active). For the same compound, the Potency in experiment [5] is 8.91 µM (active). Besides, the result in experiment [7] was inactive.
With `OCc1cc(C(O)CNCCCCCCOCCCCc2ccccc2)ccc1O` (stereo not given), the Potency in [1] is 8.91 µM (active); in experiment [2] it was 8.91 µM (active); in experiment [8], 8.91 µM (active); in experiment [3] it was 12.6 µM (active); in experiment [9], 7.08 µM (active); in experiment [5], 10 µM (active).
For `CN(C)CC[C@@H](c1ccc(Cl)cc1)c1ccccn1`, the Potency in experiment [1] was 2.51 µM (active); in experiment [4], 3.98 µM (active); in [9] it was 1 µM (active). Also, the Potency entry in experiment [8], in experiment [3] and in [5] was “inactive” in each case. In [7], the result was inactive.
On to `C#CCN(C)Cc1ccccc1`, for which the Potency entry in experiment [1], in experiment [2], in experiment [8], in experiment [3], in [4] and in [5] was “inactive” each time. In addition, the result in experiment [7] was inactive.
Regarding `CN(C)CCOC(C)(c1ccccc1)c1ccccn1` (stereo not given), the results for the Potency in experiment [2], in experiment [4] and in experiment [9] were 6.31 µM (active), 10 µM (active) and 3.55 µM (active), respectively. The Potency entry in experiment [5] was “inactive”. The compound was called inactive in experiment [7].
For `O=C1N=C(O)CN1/N=C/c1ccc(-c2ccc([N+](=O)[O-])cc2)o1`, the values for the Potency in experiment [8] and in [9] were 11.2 µM (active) and 7.08 µM (active), respectively. For the same compound, in experiment [4], the Potency entry is “inactive”.
Turning to `O=C1O[C@H]([C@@H](O)CO)C(O)=C1O`, in experiment [10], the outcome was inactive.
Same read-out and setting: with `CC12CCC(CC1)C(C)(C)O2` the entry was “inactive”.
On to `COC(=O)C1=C(C)NC(C)=C(C(=O)OC)C1c1ccccc1[N+](=O)[O-]`, for which the Potency entry in experiment [4] is “inactive”. Besides, the outcome in [7] was inactive.
Turning to `O=C1c2c(O)cccc2Cc2cccc(O)c21`, the result in experiment [10] was inactive.
Turning to `CNCC(O)c1ccc(O)c(O)c1` (stereo not given), the Potency result in experiment [4] was “inactive”. Moreover, in experiment [9], the Potency is 14.1 µM (active). The outcome in [7] was inactive.
For the compound `CC1(C)[C@@H]2CC[C@@]1(C)C(=O)C2`, the result in experiment [10] was inactive.
Turning to `CC1=C(CC(=O)O)c2cc(F)ccc2/C1=C\c1ccc(S(C)(=O)=O)cc1`, the Potency entry in [2], in experiment [8], in experiment [3] and in experiment [4] was “inactive” throughout. For the same compound, the result in [7] was inactive.
Regarding `NCCNCCNCCNCCN`, the result in experiment [10] was inactive.
On the same count and under the same terms, in the case of `C[C@]12C[C@H](O)[C@H]3[C@@H](CCC4=CC(=O)CC[C@@]43C)[C@@H]1CC[C@@H]2C(=O)CO` it was “inactive”; in that of `Oc1cccc(O)c1`, “inactive”.
Turning to `CN(C)CCCN1c2ccccc2CCc2ccccc21`, the result in [7] was inactive.
In the case of `CNC(=O)Oc1ccc2c(c1)[C@]1(C)CCN(C)[C@@H]1N2C`, the compound was classed as inactive in [7].
On to `Cc1cc(CC(=O)O)n(C)c1C(=O)c1ccc(Cl)cc1`, for which the outcome in [10] was inactive.
Consider `Cc1cc(N)c2ccccc2[n+]1CCCCCCCCCC[n+]1c(C)cc(N)c2ccccc21`, for which the Potency in [2] is 0.251 µM (active); in [8] it was 0.0501 µM (active); in experiment [3], 0.112 µM (active); in experiment [4], 2.24 µM (active); in experiment [5], 0.126 µM (active). For the same compound, the call in [7] was inactive.
Regarding `COc1ccccc1O`, the outcome in experiment [10] was inactive.
For `CC(C)C(=O)c1c(C(C)C)nn2ccccc12`, the Potency entry in experiment [2], in experiment [3] and in experiment [4] was “inactive” each time. Besides, the call in experiment [7] was inactive.
Turning to `CC1=C(/C=C/C(C)=C/C=C/C(C)=C/C(=O)O)C(C)(C)CCC1`, the Potency in [1] and in experiment [9] was 14.1 µM (active) each time. The Potency entry in [8] and in [3] was “inactive” each time.
Take `CCCCCCCCCCCCOS(=O)(=O)O`: in experiment [10], the result was inactive.
For the compound `CN(C)CCC=C1c2ccccc2CCc2ccccc21`, the compound was called inactive in [7].
On to `COc1ccc(Cl)cc1C(=O)NCCc1ccc(S(=O)(=O)NC(=O)NC2CCCCC2)cc1`, for which the Potency entry in [2], in experiment [8], in experiment [3], in experiment [4] and in [5] was “inactive” in each case. Besides, in experiment [7], the compound was classed as inactive.
As for `CCCCCCCCCCCCCCCC(=O)NCCO`, the results for the Potency in [8] and in [9] were 12.6 µM (active) and 3.16 µM (active), respectively. Also, the Potency entry in experiment [3] and in experiment [4] was “inactive” in each case. For the same compound, the result in experiment [6] and in experiment [7] was inactive.
Consider `CCCn1cnc2c1c(=O)n(CCCCC(C)=O)c(=O)n2C`, for which the Potency entry in experiment [4] was “inactive”. Moreover, the Potency in experiment [9] was 12.6 µM (active). Further, the call in experiment [7] was inactive.
For `C[C@]12CC[C@@H]3c4ccc(O)cc4CC[C@H]3[C@@H]1CCC2=O`, the Potency in [1] is 3.98 µM (active); in experiment [9], 11.2 µM (active). The outcome in experiment [7] was inactive.
On to `NCCNCCNCCN`, for which the outcome in [10] was inactive.
Take `NC(=O)c1ncn([C@@H]2O[C@H](CO)[C@@H](O)[C@H]2O)n1`: the Potency result in [3], in experiment [4] and in [5] was “inactive” in each case. In experiment [7], the result was inactive.
Consider `[Cl][In]([Cl])[Cl]`, for which, in experiment [10], the outcome was inactive.
